For orientation: inhibition means the change of the read-out against control, counted positive when it falls.

A short description of assay [1]: stimulators of insulin release from INS-1E, primary screen, cell-based, 5 mM glucose, NPC library (AID 1117329). Particulars: rat INS-1E insulin secretion, at 10 µM, hits give high values.
Assay [2] in a line: growth inhibition of GSK3B-pretreated HCT116 cells – cell-based, CellTiter-Glo, 0.2 to 20 µM (AID 1117336;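 active means compounds lowering colon cancer cell viability after pretreatment blocking the GSK3B kinase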). As to conditions: HCT116 viability after GSK3B inhibitor, at 20 µM, hits give high values.
Assay [3] in a line: inhibition of endothelial tube formation, primary screen, imaging, VEGF stimulated, CD31 staining, tube area, NPC library (AID 1117340;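 active means compound that reduces growth-factor-driven endothelial tube area in a mixed cell culture, no cutoff stated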). As to conditions: VEGF-stimulated ADSC/ECFC co-culture, at 10 µM, hits give high values.
Assay [4] can be described thus: GLP1 release stimulators, primary, NCI-H716, NPC library (AID 1117341;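 active means compound raises GLP1 secretion from the human gut endocrine cells, with no numeric limit stated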). Particulars: NCI-H716 cells, at 10 µM, hits give high values.
The nature of assay [5]: HCT116 colon cancer cell growth inhibition, primary screen, CellTiter-Glo luminescence, NPC library (AID 1117342;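 active means compounds that lower survival of HCT116 colon cancer cells in the luminescence readout, no numeric limit stated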). Particulars: at 20 µM (top of the series). Background: In ATP-based viability assays light output follows the ATP content of the culture.
Assay [6] is described as follows: reduced SW480 viability measured with CellTiter-Glo, NPC library, primary (AID 1117343;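 active means compounds that lower viability of the colon cancer cells in the luminescence readout, with no numeric limit stated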). As to conditions: CellTiter-Glo luminescence; at 20 µM (top of the series).
A short description of assay [7]: NPC library primary testing for decreased DLD-1 cell viability via CellTiter-Glo (AID 1117346;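 active means compounds that lower survival of DLD-1 colon cancer cells in the luminescence readout, no cutoff given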). As to conditions: DLD-1 viability, CellTiter-Glo luminescence; at 20 µM (top of the series).
In assay [8] the target is 6-phosphogluconate dehydrogenase, decarboxylating (Homo sapiens) (UniProt P52209). Description: inhibition of human phosphogluconate dehydrogenase – biochemical, recombinant enzyme, NADPH absorbance, primary screen (AID 1159550;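 active means at least 20% inhibition of 6-phosphogluconate dehydrogenase activity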). As to conditions: recombinant 6PGD, NADPH absorbance 341 nm; at 10 µM; hits give high values.
Assay [9] addresses Calcium-dependent protein kinase 1 (Plasmodium falciparum (isolate 3D7)) (UniProt P62344). Description: PfCDPK1 kinase inhibitors, biochemical, TCAMS library (AID 1159585; cut-off not given, nearly all actives have IC50 up to about 0.98 µM;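 further: inhibitors leave more ATP so luminescence rises with inhibition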). Particulars: recombinant PfCDPK1, Kinase-Glo ATP depletion luminescence. Background: Kinase-Glo measures the ATP left after a reaction by luminescence.
For assay [10], the target named is Plasmodium falciparum protein kinase 6 (PK6, PF3D7_1337100) (UniProt Q8IDW1). As to the kind of experiment: PfPK6 kinase inhibitors, biochemical, TCAMS library (AID 1159586; call rule not given here). As to conditions: recombinant PfPK6, Kinase-Glo ATP depletion luminescence.

Values without a mark were called inactive. For some assays here: Results with a measured potency or affinity are listed apart. Activity calls are given as the source filed them.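 How the source made its calls, unless noted: active means compound raises insulin release from rat beta cells at 5 mM glucose, no numeric limit stated; inactive means the rest.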

Sequence of Calcium-dependent protein kinase 1 (Plasmodium falciparum (isolate 3D7)) (P62344 whole entry, looked up): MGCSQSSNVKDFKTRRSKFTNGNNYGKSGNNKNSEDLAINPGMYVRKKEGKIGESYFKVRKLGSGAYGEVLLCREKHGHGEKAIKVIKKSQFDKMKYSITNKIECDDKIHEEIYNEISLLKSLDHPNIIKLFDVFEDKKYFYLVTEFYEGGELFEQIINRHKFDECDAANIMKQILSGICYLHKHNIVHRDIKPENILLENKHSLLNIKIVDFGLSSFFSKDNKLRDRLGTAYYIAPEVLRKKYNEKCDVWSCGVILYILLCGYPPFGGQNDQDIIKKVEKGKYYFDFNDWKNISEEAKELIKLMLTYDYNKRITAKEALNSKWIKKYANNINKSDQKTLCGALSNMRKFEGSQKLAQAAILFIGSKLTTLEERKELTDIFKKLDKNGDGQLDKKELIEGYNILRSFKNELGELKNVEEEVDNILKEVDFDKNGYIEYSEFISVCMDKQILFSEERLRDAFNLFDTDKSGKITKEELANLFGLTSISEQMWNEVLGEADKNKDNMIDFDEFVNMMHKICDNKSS
Sequence of Plasmodium falciparum protein kinase 6 (PK6, PF3D7_1337100) (Q8IDW1 1-305): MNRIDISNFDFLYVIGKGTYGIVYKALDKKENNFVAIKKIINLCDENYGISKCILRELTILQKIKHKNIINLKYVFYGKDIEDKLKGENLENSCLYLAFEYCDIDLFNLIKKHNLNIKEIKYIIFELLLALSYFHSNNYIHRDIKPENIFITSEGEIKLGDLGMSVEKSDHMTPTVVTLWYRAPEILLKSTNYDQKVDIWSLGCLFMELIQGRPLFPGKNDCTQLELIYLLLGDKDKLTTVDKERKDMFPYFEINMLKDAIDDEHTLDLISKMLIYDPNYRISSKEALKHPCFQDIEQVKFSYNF
Sequence of 6-phosphogluconate dehydrogenase, decarboxylating (Homo sapiens) (P52209 whole entry, looked up): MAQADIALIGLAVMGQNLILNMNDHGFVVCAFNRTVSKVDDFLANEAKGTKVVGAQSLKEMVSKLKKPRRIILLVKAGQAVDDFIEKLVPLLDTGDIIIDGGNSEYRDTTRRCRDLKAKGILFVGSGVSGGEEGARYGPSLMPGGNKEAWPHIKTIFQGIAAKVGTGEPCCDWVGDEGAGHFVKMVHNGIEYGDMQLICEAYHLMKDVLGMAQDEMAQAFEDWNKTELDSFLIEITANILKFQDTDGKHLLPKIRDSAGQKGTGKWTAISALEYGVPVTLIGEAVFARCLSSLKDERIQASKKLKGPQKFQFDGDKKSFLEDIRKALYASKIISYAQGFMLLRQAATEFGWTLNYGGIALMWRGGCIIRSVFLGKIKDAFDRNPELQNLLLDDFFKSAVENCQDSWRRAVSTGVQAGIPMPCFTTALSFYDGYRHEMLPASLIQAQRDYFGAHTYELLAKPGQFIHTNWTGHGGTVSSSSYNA

For `Cc1cc(O)cc(C)c1Cl`, the insulin secretion stimulation in [1] was 2%. Moreover, in assay [2], the viability decrease is -11%. Further, the tube area decrease in [3] was -5.3%. Further, in assay [4], the GLP1 secretion stimulation was -2%. In [5], the inhibition of viability is 18.1%. The viability decrease (inhibition) was 28.5% in assay [6] and 9.3% in [7]. Besides, in assay [8], the inhibition is 0.336%.

For the molecule `N=C(N)N`, the insulin secretion stimulation in assay [1] was 1.1%. The viability decrease in [2] is -1.8%. Moreover, the tube area decrease in assay [3] is 12.8%. Moreover, the GLP1 secretion stimulation in [4] is -1.2%. In assay [5], the inhibition of viability is 1.3%. Further, the viability decrease (inhibition) in assay [6] was 1% (active); in [7], -1.3%. The inhibition in assay [8] was 0.391%.

Consider `OCC(O)CN1CCN(c2ccccc2)CC1` (stereo not given), for which the insulin secretion stimulation in [1] is 0.6%. The viability decrease in assay [2] was -6.6%. Also, in assay [3], the tube area decrease is -0.2%. The GLP1 secretion stimulation in assay [4] was -1.1%. Also, the inhibition of viability in [5] is 4.03%. In addition, the viability decrease (inhibition) is 29% in assay [6] and -12.9% in assay [7]. Besides, the inhibition in assay [8] is 8.41%.

With `O=C(O)CCNC(=O)c1ccccc1`, in assay [1], the insulin secretion stimulation is -1%. Further, the viability decrease in assay [2] is 6.3%. Moreover, the tube area decrease in [3] was -2%. Also, in [4], the GLP1 secretion stimulation was -0.3%. Further, the inhibition of viability in [5] was -7.2%. For the same molecule, the viability decrease (inhibition) in assay [6] was -1.3%; in [7] it was 6.4%. The inhibition in assay [8] was 2.23%.

In the case of `COc1cc2c(cc1OC)-c1cc(=Nc3c(C)cc(C)cc3C)n(C)c(=O)n1CC2`, in [1], the insulin secretion stimulation is 1.3%. For the same molecule, the viability decrease in [2] is 91.5% (active). The tube area decrease in assay [3] was -11.8%. The GLP1 secretion stimulation in assay [4] is 12.7%. In [5], the inhibition of viability is 71.2% (active). For the same molecule, the viability decrease (inhibition) in assay [6] was 120% (active); in [7], 66.5% (active). For the same molecule, the outcome in assay [9] and in [10] was inactive.

On to `c1ccc(CN(CC2=NCCN2)c2ccccc2)cc1`, for which the insulin secretion stimulation in [1] is 11.3%. Also, in assay [2], the viability decrease was -68.5%. In [3], the tube area decrease is 23.2%. The GLP1 secretion stimulation in assay [4] was -1.9%. In addition, the inhibition of viability in [5] is 15.7%. Further, the values for the viability decrease (inhibition) in assay [6] and in [7] were 22% and 0.7%, respectively. Besides, the inhibition in assay [8] was -4.52%.

For the molecule `O=C(Nc1cccc(C2=NCCN2)c1)Nc1cccc(C2=NCCN2)c1`, in assay [1], the insulin secretion stimulation was 0.05%. The viability decrease in assay [2] was 72.2% (active). The tube area decrease in assay [3] was -57.4%. For the same molecule, the GLP1 secretion stimulation in assay [4] was -1%. For the same molecule, the inhibition of viability in [5] is 70.7% (active). In addition, the results for the viability decrease (inhibition) in assay [6] and in assay [7] were 52.2% (active) and 60.8% (active), respectively. In addition, the result in assay [9] and in [10] was inactive.

With `CSc1ccc2c(c1)C(N1CCN(C)CC1)Cc1ccccc1S2` (stereo not given), in assay [1], the insulin secretion stimulation is 30.7% (active). For the same molecule, the viability decrease in assay [2] was 111% (active). The tube area decrease in assay [3] is 61.8% (active). Moreover, in assay [4], the GLP1 secretion stimulation is 19.2%. Moreover, the inhibition of viability in [5] is 113% (active). The viability decrease (inhibition) in [6] is 132% (active); in [7], 102% (active). In [8], the inhibition was -11.1%.

With `CN(Cc1cnc2nc(N)nc(N)c2n1)c1ccc(C(=O)N[C@@H](CCC(=O)O)C(=O)O)cc1`, the insulin secretion stimulation in assay [1] was -1.8%. Further, in [2], the viability decrease was 87.8% (active). In assay [3], the tube area decrease is 57.2% (active). Moreover, the GLP1 secretion stimulation in assay [4] is 1.1%. Moreover, in [5], the inhibition of viability is 74.5% (active). Also, the viability decrease (inhibition) in [6] was 78.8% (active); in [7], 65.9% (active). Besides, the result in [9] and in [10] was inactive.

In the case of `CC(=O)O[C@]1(C(C)=O)CC[C@H]2[C@@H]3C=C(Cl)C4=CC(=O)CC[C@]4(C)[C@H]3CC[C@@]21C`, the insulin secretion stimulation in assay [1] was 0%. In addition, the viability decrease in assay [2] was 56.2% (active). Also, the tube area decrease in assay [3] is 22.4%. Further, in assay [4], the GLP1 secretion stimulation is 1.3%. Also, the inhibition of viability in [5] was 52.6% (active). The viability decrease (inhibition) in assay [6] is 57.1% (active); in assay [7] it was 7.1%. Moreover, the inhibition in [8] was -12%.

For `COc1cc2c(Nc3ccc(Br)cc3F)ncnc2cc1OCC1CCN(C)CC1`, the insulin secretion stimulation in [1] is 2.4%. Further, the viability decrease in [2] was -7.7%. Moreover, in assay [3], the tube area decrease is -0.5%. The GLP1 secretion stimulation in [4] is 1.5%. Moreover, in assay [5], the inhibition of viability is -16%. Besides, the viability decrease (inhibition) was -11.4% in [6] and -10.1% in assay [7]. Further, in assay [10], the outcome was inactive.

As for `Cc1cc(=O)[nH]c(=S)[nH]1`, the insulin secretion stimulation in assay [1] is -0.5%. In addition, the viability decrease in assay [2] is 0.65%. Besides, the tube area decrease in assay [3] was -25.4%. The GLP1 secretion stimulation in assay [4] is 1.6%. In addition, in assay [5], the inhibition of viability was -2.3%. For the same molecule, the viability decrease (inhibition) was 11.6% in assay [6] and 0.15% in assay [7]. Besides, in [8], the inhibition is -2.01%.

With `COc1cc(NS(=O)(=O)c2ccc(N)cc2)ncn1`, the insulin secretion stimulation in assay [1] is 4.3%. Also, the viability decrease in assay [2] is 16.8%. The tube area decrease in assay [3] was 1.4%. Besides, the GLP1 secretion stimulation in assay [4] is -4.1%. In addition, the inhibition of viability in assay [5] is 3.43%. Further, the viability decrease (inhibition) in assay [6] was -10.6%; in [7], 3.8%. In addition, in assay [8], the inhibition was -1.56%.

Take `NC(=NCCCCCCN=C(N)/N=C(\N)Nc1ccc(Cl)cc1)/N=C(\N)Nc1ccc(Cl)cc1`: in assay [1], the insulin secretion stimulation is 36.6% (active). The viability decrease in assay [2] was 120% (active). Also, the tube area decrease in [3] was 111% (active). Also, the GLP1 secretion stimulation in assay [4] was 161% (active). For the same molecule, the inhibition of viability in assay [5] is 125% (active). Moreover, the viability decrease (inhibition) in assay [6] was 166% (active); in assay [7], 101% (active). Further, the inhibition in assay [8] was -5.13%.

On to `O=C(O)CCC(=O)Nc1ccc(S(=O)(=O)Nc2nccs2)cc1`, for which the insulin secretion stimulation in [1] is -2.6%. For the same molecule, the viability decrease in assay [2] was -3.7%. Besides, the tube area decrease in assay [3] was 21%. Moreover, in assay [4], the GLP1 secretion stimulation was -5.7%. Besides, the inhibition of viability in assay [5] is 2%. Further, the viability decrease (inhibition) was 40.3% in [6] and 9.45% in assay [7]. In assay [8], the inhibition was -5.92%.

As to `CCCC(C(=O)OCCN(CC)CC)(c1ccccc1)c1ccccc1`, the insulin secretion stimulation in assay [1] is 5.7%. Moreover, the viability decrease in [2] was 52.5% (active). In addition, the tube area decrease in [3] was 9.6%. In addition, the GLP1 secretion stimulation in assay [4] is 11.5%. Besides, the inhibition of viability in [5] is 86.3% (active). For the same molecule, the viability decrease (inhibition) in assay [6] was 76.5% (active); in [7], 62.5% (active). For the same molecule, the inhibition in assay [8] is 3.92%.

As for `CCCCCCCC/C=C\CCCCCCCC(=O)NCc1ccc(O)c(OC)c1`, the insulin secretion stimulation in assay [1] was 3.15%. Further, the viability decrease in assay [2] was 26.6%. Further, the tube area decrease in assay [3] is 17.4%. For the same molecule, in assay [4], the GLP1 secretion stimulation was 6.2%. The inhibition of viability in assay [5] was 65.7% (active). The results for the viability decrease (inhibition) in [6] and in assay [7] were 47.5% and 53.1% (active), respectively. Moreover, the result in assay [9] and in assay [10] was inactive.

(Values after PubChem BioAssay.)
